From PubChem BioAssay (Tox21)
Activity calls are given as the source filed them. Calls come from the whole dose curve; as a rule, active = well fitted activation curve with a large enough effect in the repeat runs; inconclusive = weak or mixed curves; inactive = flat fitted curve, though single readings scatter.
% is set by controls: 0 for no effect and ±100 for the full control effect; potency is the fitted concentration of half-maximal effect.

Experiment: Caspase-3/7 induction in CHO-K1 cells by small molecules, qHTS assay (AID 1346980); note: nearly all actives have a fitted effect of over 15% in size
Conditions: CHO-K1 caspase-3/7 induction, Caspase-Glo luminescence, 17 h; series mostly up to 92.4 µM; caspase-3/7 activation: at the top concentration
Description: National Center for Advancing Translational Sciences [NCATS]
NIH Chemical Genomics Center [NCGC]
U.S. Environmental Protection Agency [EPA]
National Institutes of Environmental Health Sciences [NIEHS]
National Toxicology Program [NTP]
Apoptosis is a process of programmed cell death and plays a central role in the development of multicellular organisms. It is a highly regulated process and induces cell death by activating caspases, which are the members of cysteine aspartic acid-specific protease (caspase) family. Caspases involved in apoptosis are classified by their mechanism of action as initiator caspases (caspase-2, -8, -9 and -10) and executioner caspases (caspase-3, -6, and -7). Inhibition of apoptosis results in number of cancers, autoimmune diseases, inflammatory diseases and viral infection. To identify small molecule compounds that induce apoptosis, a homogeneous, luminescent Caspase-Glo 3/7 assay was used. Wild type CHO-K1 cells were used to screen Tox21 libraries for identifying caspase-3/7 activity inducers.
CHO-K1 cells were dispensed at 1,500 per well in 5uL of culture medium into white solid bottom 1536-well plates (Corning Life Sciences, Corning, NY) using a Multidrop Combi (Thermo Scientific, Waltham, MA) dispenser. The assay plates were incubated at 37 C and 5% CO2 for 5hr, and then 23nL of compounds dissolved in DMSO and positive control were transferred using a Pintool station (Wako, San Diego, CA). The assay plates were incubated at 37C and 5% CO2 for 17hr. For caspase-3/7 activity read, 4uL of Caspase-Glo 3/7 reagent (Promega Corporation, Madison, WI) was added to each well of the assay plates using Flying Reagent Dispenser (FRD, Aurora Discovery, San Diego, CA) and incubated the assay plates at room temperature for 30min. The luminescence signal was quantified using a ViewLux plate reader (Perkin Elmer, Shelton, CT).
In the case of `CCC(C)c1ccccc1` (stereo not given), the “caspase-3/7 activation” value is reported as -2.22% (inactive). In the case of `CC(=O)OC(OC(C)=O)c1ccc([N+](=O)[O-])o1`, the “caspase-3/7 activation” value is reported as -5.52% (inactive). With `CCc1ccc(C)nc1` the “caspase-3/7 activation” value was 0.726% (inactive). In the case of `CCC(C)C(=O)OC` (stereo not given), the “caspase-3/7 activation” value is reported as -0.921% (inactive). With `CCOC(=O)CN` the “caspase-3/7 activation” value was -0.0409% (inactive). In the case of `S=C(SSSSSSC(=S)N1CCCCC1)N1CCCCC1`, the caspase-3/7 activation is reported as 1.75% [at 19 µM] (inactive). With `CCCCCCCCCCCCCc1ccccc1` the “caspase-3/7 activation” value was -1.3% [at 42.5 µM] (inactive). With `CC(CN(C)C)CN1c2ccccc2CCc2ccccc21` (stereo not given) the “caspase-3/7 activation” value was 0.224% [at 42.5 µM] (inactive). With `O=C(O)CCn1c2c(c3ccccc31)C[C@H](NS(=O)(=O)c1ccc(F)cc1)CC2` the “caspase-3/7 activation” value was -0.0785% [at 42.5 µM] (inactive). In the case of `CCOC(=O)COc1ccc(C)cc1`, the “caspase-3/7 activation” value is reported as 0.544% (inactive). For `Cc1cccc(C)n1`, the “caspase-3/7 activation” value was 0.549% (inactive). In the case of `Cc1cc(Nc2ccc(O)cc2)ccc1N`, the Potency is reported as 21.6 µM (active). With `CCCN(CCc1cccs1)[C@H]1CCc2c(O)cccc2C1` the “caspase-3/7 activation” value was 5.73% [at 42.5 µM] (inactive). For `Oc1cc2ccccc2cc1O`, the “caspase-3/7 activation” value was 2.52% (inactive). With `CCC(C)c1cc([N+](=O)[O-])cc([N+](=O)[O-])c1OC(=O)OC(C)C` (stereo not given) the “caspase-3/7 activation” value was -2.15% (inactive). With `O=C(O)CC(=O)O` the “caspase-3/7 activation” value was 0.149% (inactive). In the case of `COc1cccc(O)c1`, the “caspase-3/7 activation” value is reported as 0.0484% (inactive). In the case of `CCCCCCCC/C=C\CCCCCCCC(=O)OCCOC(=O)CCCCCCC/C=C\CCCCCCCC`, the “caspase-3/7 activation” value is reported as -0.476% (inactive). In the case of `CCCCCCCC(OC)OC`, the “caspase-3/7 activation” value is reported as -1.49% [at 42.5 µM] (inactive). In the case of `Clc1ccc(C(c2ccccc2Cl)C(Cl)Cl)cc1` (stereo not given), the “caspase-3/7 activation” value is reported as 9.18% [at 42.5 µM] (inactive). In the case of `CC(COC(=O)c1ccccc1)OC(=O)c1ccccc1` (stereo not given), the “caspase-3/7 activation” value is reported as 1.78% (inactive). With `CC(=O)OC1CCCCC1` the “caspase-3/7 activation” value was -2.01% (inactive). With `Cn1cnc2ncnc(N)c21` the “caspase-3/7 activation” value was 0.106% [at 42.5 µM] (inactive). For `Cc1cncc(C)c1`, the “caspase-3/7 activation” value was 1.62% (inactive). In the case of `CC(O)C#CC(C)O` (stereo not given), the “caspase-3/7 activation” value is reported as -3.47% (inactive). In the case of `CC(=O)C=O`, the “caspase-3/7 activation” value is reported as -0.165% (inactive). In the case of `COC(=O)CC#N`, the “caspase-3/7 activation” value is reported as 1.06% (inactive). In the case of `C#CC(O)CCC` (stereo not given), the “caspase-3/7 activation” value is reported as 0.117% (inactive). With `CN1CCN(C2Cc3ccccc3Sc3ccc(Cl)cc32)CC1` (stereo not given) the “caspase-3/7 activation” value was 0.894% [at 42.5 µM] (inactive). With `C[C@H]1O[C@@H](O[C@H]2[C@@H](O)C[C@H](O[C@H]3[C@@H](O)C[C@H](O[C@H]4CC[C@@]5(C)[C@H](CC[C@@H]6[C@@H]5C[C@@H](O)[C@]5(C)[C@@H](C7=CC(=O)OC7)CC[C@]65O)C4)O[C@@H]3C)O[C@@H]2C)C[C@H](O)[C@@H]1O` the Potency was “inactive”. With `CC(C)OC(=O)c1cc(C(=O)OC(C)C)cc([N+](=O)[O-])c1` the “caspase-3/7 activation” value was -2.59% (inactive). For `C/C=C/c1ccc(OC)c(OC)c1`, the “caspase-3/7 activation” value was -0.682% (inactive). In the case of `C=CCCCCCCC=C`, the “caspase-3/7 activation” value is reported as -1.52% (inactive). With `CC(C)=CCCC(C)O` (stereo not given) the “caspase-3/7 activation” value was -0.722% (inactive). In the case of `CCN1CCN(c2cc(-c3ccc(F)cc3)c3c(n2)CCCCCC3)CC1`, the caspase-3/7 activation is reported as 1.46% [at 19 µM] (inactive). In the case of `CCCCCCCCCCCC(=O)N(CC)CC`, the “caspase-3/7 activation” value is reported as 1.83% (inactive). In the case of `CCc1cccc(CC)c1NC(=O)C(=O)O`, the “caspase-3/7 activation” value is reported as -0.108% (inactive). With `CCCCN(CCCC)CCC(O)c1cc2c(Cl)cc(Cl)cc2c2cc(C(F)(F)F)ccc12` (stereo not given) the “caspase-3/7 activation” value was 2.06% [at 42.5 µM] (inactive). For `CCOC(/C=C(\C)CCC=C(C)C)OCC`, the “caspase-3/7 activation” value was 1.26% (inactive). With `CCCCCCOc1cc(C)c(O)c(C)c1C` the “caspase-3/7 activation” value was 6.91% (inactive).
